Measured values reported in PubChem BioAssay AID1421 (Emory University Molecular Libraries Screening Center, 2008).
Out of some 1,300 compounds screened, about 140 (11%) were called active. The rule behind the calls is not given here. Not all results are given here. Measured potencies and affinities stand elsewhere.

Biological target: Prostaglandin E2 receptor EP2 subtype (Homo sapiens) (UniProt P43116)
Assay: compounds shifting PGE2 potency at EP2 – cell-based, human EP2, PGE2 EC50 shift, dose response (AID 1421)
Conditions: EP2-expressing cells, PGE2 EC50 shift by compound; at 20 µM

Sequence of Prostaglandin E2 receptor EP2 subtype (Homo sapiens) (P43116 whole entry, looked up): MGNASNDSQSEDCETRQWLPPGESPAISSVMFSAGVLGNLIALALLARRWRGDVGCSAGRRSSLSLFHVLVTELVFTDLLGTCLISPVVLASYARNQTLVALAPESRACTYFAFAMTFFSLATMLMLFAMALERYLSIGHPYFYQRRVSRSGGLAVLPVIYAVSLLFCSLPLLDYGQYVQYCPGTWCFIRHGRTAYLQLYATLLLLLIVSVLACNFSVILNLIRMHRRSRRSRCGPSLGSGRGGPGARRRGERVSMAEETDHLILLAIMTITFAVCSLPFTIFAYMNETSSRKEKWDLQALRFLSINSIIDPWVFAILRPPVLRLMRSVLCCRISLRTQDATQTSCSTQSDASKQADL

PGE2 EC50 with compound, inactive:
Cc1ccc(S(=O)(=O)Nc2ccc(Cl)cc2C(=O)c2ccc(F)cc2)cc1 1 nM
O=C(/C(=C/O)N=Nc1ccccc1)c1ccc(Cl)cc1 7.05 nM
O=C(c1ccco1)N(CCC(c1ccccc1)c1ccco1)Cc1ccc(F)cc1 (stereo unspecified) 0.84 nM
Cc1ccc(S(=O)(=O)NCC(=O)N(c2ccccc2)C(C(=O)NCc2ccccc2)c2ccco2)cc1 (stereo unspecified) 0.62 nM
N#CCCSc1ncnc2c1oc1ccccc12 2.48 nM
CCOC(=O)CC(=O)CSc1ncnc2c1oc1ccccc12 2.96 nM
Cc1cc(=O)oc(C)c1C(=O)OC(C(=O)c1ccccc1)c1ccccc1 (stereo unspecified) 0.26 nM
Cc1noc(C)c1COC(=O)C(c1ccccc1)c1ccccc1 0.31 nM
COc1ccc2cc(CN(Cc3ccco3)C(c3nnnn3C3CCCCC3)C(C)C)c(=O)[nH]c2c1 (stereo unspecified) 0.82 nM
COc1ccc2cc3c(N)nn(C(=O)C4CCC(C(C)(C)C)CC4)c3nc2c1 (stereo unspecified) 0.34 nM
CCc1nnc2n1N=C(c1ccc(-c3cc(Cl)ccc3Cl)o1)CS2 0.42 nM
CCOC(=O)c1c(C=O)c(C)n(Cc2ccccc2Cl)c1C 0.46 nM
CCOC(=O)c1c(C=O)c(C)n(Cc2ccc(C)cc2)c1C 0.36 nM
Cc1cccc(NC(=O)CSc2ncnc3c2oc2ccccc23)c1 8.27 nM
Cc1nc(SCCC(=O)O)c2ccccc2n1 15.1 nM
COc1cc(/C=C/c2ccc3cccc([N+](=O)[O-])c3n2)ccc1OCC(=O)O 4.66 nM
COC(=O)C1C(c2ccccc2)C(C(=O)OCc2ccco2)C1c1ccccc1 (stereo unspecified) 0.38 nM
CSc1nc(Oc2ccc(F)cc2)c2ccccc2n1 0.42 nM
Fc1ccc(Sc2nc(-c3ccccc3)nnc2C(F)(F)F)cc1 1.16 nM
Cc1ccc(S(=O)(=O)c2c(C)cc(C)nc2N2CCCCC2)cc1 0.31 nM
CC1=C/C(=C(/c2ccc(O)c(C)c2)c2ccccc2C(=O)O)C=CC1=O 0.75 nM
CCOC(=O)c1c(CC(C)C)csc1N 0.39 nM
Cc1cc(Br)c2nc3c(c(C(=O)O)c2c1)CCCCC3 11.9 nM
O=C(N/N=C/c1ccc[nH]1)c1ccccc1OCc1ccccc1Cl 0.27 nM
O=C(O)NCc1ccccc1 (tested in a mixture with another compound) 0.49 nM
CS(=O)(=O)N(Cc1ccccc1)c1ccccc1C(=O)Nc1ccccc1C(=O)NCc1ccco1 56.6 nM
CCOc1ccccc1C(=O)Nc1ccccc1-c1ccccc1 0.2 nM
CCc1cc2cc(C)cc(C)c2nc1SCC(=O)N1CCCC1 0.43 nM
CCOC(=O)Cn1c(=S)[nH]c2c(oc3ccc(Cl)cc32)c1=O 6.72 nM
CCOc1ccc(OCC)c(NC(=O)CN2CCN(c3ccc(C)cc3C)CC2)c1 0.77 nM
C=CCCC1(C)C(=O)N(c2ccccc2)c2ccccc21 (stereo unspecified) 0.41 nM
CC1Cc2ccccc2N1CC(=O)NC(c1ccccc1)c1ccccc1 (stereo unspecified) 0.52 nM
Cc1cc(C)n(CCOc2ccc(Cl)cc2Cl)n1 0.34 nM
CCOc1cccc(CNc2ccc(O)cc2)c1OCc1ccc(Cl)cc1 0.78 nM
COC(=O)c1ccccc1NC(=O)C(C)Oc1ccccc1 (stereo unspecified) 0.81 nM
c1ccc(Cc2nc3ccccc3n2Cc2ccccc2)cc1 0.31 nM
Cc1cccc(OCc2n[nH]c(=S)n2Cc2ccccc2)c1 0.47 nM
COCCn1c(SCC(=O)NCCc2ccccc2)nnc1-c1ccco1 0.68 nM
COc1ccc(C(=O)O)cc1NC(=S)NC(=O)c1ccc(-c2ccc(Cl)cc2)o1 462 nM
CC(C)n1c2ccccc2c2nnc(SCC(=O)Nc3ccccc3C(=O)O)nc21 1.63 nM
COc1ccc(C(=O)Nc2cc(C)nn2-c2nc3ccccc3[nH]2)c(OC)c1 0.24 nM
Cc1cc(C)n(-c2cc(-c3ccccc3)nc(C)n2)n1 0.22 nM
Cc1oc(-c2ccccc2)cc1C(=O)Nc1cccc(/C=C\C(=O)O)c1
c1cncc(-c2nc(N3CCOCC3)c3c4c(sc3n2)CCC4)c1 0.72 nM
Cc1ccc(C2CC(c3cccs3)=NN2C(=O)c2ccc(Br)o2)cc1 (stereo unspecified) 0.31 nM
Cc1ccc(Cl)cc1NC(=S)N(Cc1ccco1)C(C)c1cccs1 (stereo unspecified) 0.26 nM
Cc1ccccc1NC(=S)N(Cc1ccco1)C(C)c1cccs1 (stereo unspecified) 0.4 nM
O=C(NCc1ccco1)c1ccc(=O)[nH]n1 0.48 nM
C/C(CCc1oc2ccccc2c1-c1ccc(C)o1)=N/O 0.47 nM
Cc1ccc(-c2cc3nn(-c4ccccc4)c(N)c3c(=O)o2)cc1 1.29 nM
Cc1ccc(N=Nc2c(N)[nH]n3c(=O)c4c(nc23)CCCC4)cc1 3.42 nM
O=C(O)COc1ccc2occ(C(=O)c3ccccc3)c2c1 0.37 nM
CCOc1nc(C)cc(C)c1S(=O)(=O)c1ccc(Cl)cc1 0.21 nM
CC(/C=C1\SC(=S)N(C(C(=O)O)C(C)C)C1=O)=C\c1ccccc1 (stereo unspecified) 1.95 nM
COc1ccccc1CNC(=O)C1(c2ccc(Cl)cc2)CC1 0.43 nM
CCCCc1nc(N2CCOCC2)c(C#N)c2c1CCCC2 0.37 nM
CCC(=O)N1CCN(c2nc(-c3ccccc3)c3c(c2C#N)CCCC3)CC1 0.31 nM
CCOc1ccc(OCC)c(NC(=O)CN2CCN(c3cc(C)ccc3C)CC2)c1 0.45 nM
Cc1occc1-c1nnc(SCC(=O)Nc2ccccc2N2CCCCC2)n1C 1.17 nM
O=C(CNCc1ccccc1Cl)Nc1ccccc1N1CCCCC1 0.81 nM
O=C(Cc1c(F)cccc1Cl)Nc1ccccc1N1CCCCC1 0.53 nM
CC(C)(C)N(Cc1ccccc1)C(=O)c1ccc(Br)o1 0.51 nM
COC(=O)NC1(C(F)(F)F)C(=O)NC(C)=C1C(=O)OC (stereo unspecified) 0.72 nM
CCOC(=O)N1CCC(=C2c3ccc(Cl)cc3CCc3cccnc32)CC1 0.38 nM
CCOC(=O)C1=C(C)N(C)C(C)=C(C(=O)OCC)C1c1ccccc1 0.51 nM
CC1CCN(c2nc(-c3ccncc3)nc3ccccc23)CC1 0.52 nM
Cc1nnc(SCC(=O)N2c3ccccc3C(C)(c3ccccc3)CC2(C)C)s1 (stereo unspecified) 0.37 nM
O=C(c1ccc(Cl)cc1)c1oc2ccccc2c1CS(=O)c1ccc(Cl)cc1 (stereo unspecified) 0.25 nM
O=C(COc1cccc2ccccc12)N1c2ccccc2CCc2ccccc21 0.35 nM
Clc1ccc(Cl)c(-c2ccc(/C=N/c3ncn[nH]3)o2)c1 2.61 nM
COc1ccccc1N(C(=O)NCc1ccccc1)C1=NCC(C)S1 (stereo unspecified) 0.21 nM
CCn1c2ccc(OC)cc2c2nc3ccccc3nc21 0.85 nM
O=c1cc(N2CCCCC2)c(-c2ccccc2)nn1Cc1ccccc1Cl 0.4 nM
CC1=CC2C(C(C)C)CCC(C)(O)C2CC1 (stereo unspecified) 0.83 nM
O=C(NCc1ccco1)C(c1cccs1)N(C(=O)Cc1cccs1)c1ccccc1 (stereo unspecified) 0.44 nM
c1ccc(-c2noc(-c3ccccc3-c3ccccc3)n2)cc1 0.5 nM
c1ccc(-c2noc(-c3cccc4ccccc34)n2)cc1 0.52 nM
COc1ccc(CCN(Cc2nc(-c3ccccc3)no2)Cc2nc(-c3ccccc3)no2)cc1OC 0.49 nM
COc1cc(-c2noc(-c3cccc(Cl)c3)n2)cc(OC)c1OC 0.47 nM
COc1ccc(-c2noc(-c3ccccc3-c3ccccc3)n2)cc1OC 0.17 nM
Cc1ccc(-c2csc3ncnc(N4CCc5ccccc5C4)c23)cc1 0.42 nM
Cc1ccc(-c2nn3c(C)nnc3s2)cc1NCc1c(F)cccc1Cl 0.97 nM
CC(C)Sc1nc2sc3c(c2c2nnc(SCC(=O)NCc4ccco4)n12)CCCC3 0.83 nM
Cc1sc2ncnc(Sc3ccccc3C(=O)O)c2c1C 3.01 nM
COc1cccc(-c2nc(N3CC(C)CC(C)C3)c3ccccc3n2)c1O (stereo unspecified) 0.13 nM
CCSc1nc2c(c(=O)[nH]c(=O)n2C)n1Cc1ccc(Cl)cc1 0.83 nM
CCOc1cccc(CNc2ccc(O)cc2)c1OCc1ccccc1Cl 0.8 nM
C=CCOc1ccccc1CNc1cccc(F)c1 0.37 nM
Cc1cc(SC(C)C(=O)O)nc2ccccc12 (stereo unspecified) 1.16 nM
O=C(CSc1ncnc2c1oc1ccccc12)Nc1ccccc1F 1.24 nM
O=[N+]([O-])c1ccc(Cl)c2c1C1C=CCC1C(c1ccccn1)N2 (stereo unspecified) 0.53 nM
CC(=O)N(c1cccc(Br)c1)C1C=CS(=O)(=O)C1 (stereo unspecified) 0.92 nM
Cc1nnc(SCC(=O)NC2CCCCC2)n1C1CCCCC1 0.89 nM
CC(NC(c1ccccc1)c1ccccc1)C(=O)N1CCCc2ccccc21 (stereo unspecified) 0.36 nM
Cc1ccc(C(=O)O)cc1NC(=S)NC(=O)c1ccc(-c2ccccc2)cc1 1.3 nM
O=C(COc1ccccc1)Nc1cc(C(F)(F)F)ccc1N1CCCC1 0.31 nM
